The source of these data is PubChem BioAssay AID2417 (National Center for Advancing Translational Sciences (NCATS), 2010).

In all, about 140,000 compounds went through this assay and about 4,300 (3.1%) were called active. Roughly 21% stayed inconclusive and do not appear here. For the sample, actives were picked, then their nearest neighbours and some compounds at random. Unmarked numbers belong to inactive results.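 The calls were made as follows: active = readout at or below -70, meaning at least 70% loss of cells showing the perinucleolar compartment, a nuclear body marking cancer cells; inconclusive = readout between -30 and a set limit; inactive = the rest.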

A short description of the test: High Content Assay for Compounds that inhibit the Assembly of the Perinucleolar Compartment.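 Also: plate controls were DMSO wells for no effect and camptothecin positive control wells for full effect.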 Particulars: PC3M PTB-GFP, PNC prevalence imaging, 16 h; at 10 µM; active compounds read low. In outline:
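Read-out is percentage of cells bearing a perinucleolar compartment, from automated 20x imaging of fixed, Hoechst-stained PC3M PTB-GFP cells. Cells were seeded 4 h, then exposed 16 h to compound (23 nl of library stock) in duplicate plates.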
Take `CC(=O)c1c(O)cc2n(c1=O)-c1ccc(Cl)cc1C2(C)C`: the activity change (PNC), negative = inhibition is -2.74%.
With `CC(=O)NCCC(=O)Nc1nc(C)c(Cc2ccc3c(c2)OCO3)s1` the figure was 32.2%.
The figure for `N/C(=N\c1nc2ccccc2o1)NC(=O)C(Cc1ccccc1)N1C(=O)c2ccccc2C1=O` (stereo unspecified) is -100% (active); for `CCc1ccccc1NC(=O)CN(C)C(=O)COc1ccc(C)nc1[N+](=O)[O-]` it is -8.07%.
Regarding `Cc1ccc(C(=O)N2CC(=O)Nc3ccccc32)o1`, the activity change (PNC), negative = inhibition was -19.5%.
Regarding `O=C(Nc1ccccc1)c1ccc2c(c1)OCO2`, the activity change (PNC), negative = inhibition was 16.1%.
The figure for `CCOC(=O)c1c(C)[nH]c(=S)c(C#N)c1-c1ccccc1` is 32.4%; for `COc1cc(NC(=O)N2CCOCC2)cc(OC)c1` it is 29.1%.
The figure for `O=C(Nc1ccccc1Cl)O/N=C(/c1ccccc1)c1ccccn1` is -96.2% (active); for `O=C(O)CSCC(=O)Nc1cccc(C(F)(F)F)c1` it is -17.2%.
On to `COc1ccc(C(CC(=O)O)NC(=O)Cc2ccccc2)cc1` (stereo unspecified), for which the activity change (PNC), negative = inhibition was -1.4%.
The figure for `COc1ccc(-c2cc(C(=O)NCc3ccco3)no2)cc1OC` is -7.14%; for `COc1ccc(C)cc1S(=O)(=O)N(CC(=O)Nc1cccc([N+](=O)[O-])c1)c1ccc(C)cc1` it is -81.9% (active); for `O=C(CCN1C(=O)C2C3C=CC(C3)C2C1=O)Nc1ccccc1F` (stereo unspecified) it is 25%.
For `CC(C)(C)NCCCOc1ccc(Cl)cc1C(C)(C)C`, the activity change (PNC), negative = inhibition was -102% (active).
Regarding `CN(c1ccccc1)S(=O)(=O)c1ccc(Cl)c(C(=O)NCCc2c[nH]c3ccccc23)c1`, the activity change (PNC), negative = inhibition is -83.7% (active).
The figure for `CCOC(=O)C(NC(=O)CC(C)C)(Nc1sc2c(c1C(N)=O)CCCC2)C(F)(F)F` (stereo unspecified) is 0.0946%; for `CCOC(=O)/C=C/C(=O)OCC(=O)NC(c1ccccc1)c1ccccc1` it is -28.2%.
The figure for `CCCCc1cc(=O)oc2cc(C)cc(OCc3nn[nH]n3)c12` is 9.68%.
The figure for `CC(NC(=O)c1cc(-c2ccccc2)on1)c1ccccc1` (stereo unspecified) is -97.3% (active); for `CCOC(=O)Cc1csc(SCC(=O)NC(C)C23CC4CC(CC(C4)C2)C3)n1` (stereo unspecified) it is 20%; for `CC(C)CCNC(=O)c1cccnc1Sc1ccccc1` it is 23.2%.
For the compound `CCOC(=O)c1c(NC(=O)Cn2nc(C(F)(F)F)cc2C)sc2c1CCC2`, the activity change (PNC), negative = inhibition was 36.1%.
The figure for `CCOC(=O)C1=C(C)N=c2s/c(=C\C(=O)OC)c(=O)n2C1c1ccc(OC)cc1` (stereo unspecified) is 0.912%; for `Cc1cc(Oc2ccc(Cl)cc2)nc(SCC(=O)c2ccccc2)n1` it is 16.7%; for `Clc1cccc(CN2COc3c(cc(Cl)c4cccnc34)C2)c1` it is -27.1%.
With `C=CCn1c(N)cc(=O)nc1SCC(=O)Nc1cccc2ccccc12`, the activity change (PNC), negative = inhibition is 69%.
The figure for `COCCNC(=O)c1ccccc1NS(=O)(=O)c1ccc(C)c([N+](=O)[O-])c1` is 33%; for `S=C(NCc1ccc(Cl)cc1)NC1CCCCC1` it is 32.1%.
As to `COc1ccc(/C(N)=N/OC(=O)Cc2ccccc2)cc1`, the activity change (PNC), negative = inhibition is 17.5%.
With `Cc1cc(OCCN2CCCC2)ccc1C(C)C` the figure was -100% (active); with `Cc1nc2ccccc2cc1OCc1ccc(F)cc1`, 41.2%; with `O=C(CSc1ncnc2scc(-c3ccccc3)c12)NCc1ccc2c(c1)OCO2`, 40.3%.
The figure for `O=C(c1ccc(-n2cnnn2)cc1)N1CCN(C(c2ccccc2)c2ccccc2)CC1` is -100% (active).
For `O=C(Nc1nc2ccccc2s1)c1ccc2c(c1)OCO2`, the activity change (PNC), negative = inhibition is 62.8%.
The figure for `CCS(=O)(=O)N1Cc2ccccc2CC1C(=O)Nc1nc2ccc(F)cc2s1` (stereo unspecified) is 48.1%; for `Cc1ccc(Oc2cc(NC(=O)CCCn3nc(C)c([N+](=O)[O-])c3C)cc([N+](=O)[O-])c2)cc1` it is 5%; for `CCCCN=C1N/C(=C\c2ccco2)C(=O)N1c1ccccc1` it is -16.5%.
With `COc1cc(OC)cc(C(=O)NC2CCN(C(=O)N3c4ccccc4Sc4ccccc43)CC2)c1` the figure was -91% (active); with `CCN(CC)c1ccc(S(=O)(=O)N2CCOCC2)cc1NC(=O)CSc1cccc[n+]1[O-]`, 11.8%; with `CCOc1ccc(NC(=O)c2ccc(CSc3nnnn3C)cc2)cc1`, -8.75%.
The figure for `Cc1cccc(NC(=O)C2CCN(S(=O)(=O)c3cccc4cccnc34)CC2)c1` is 20.6%; for `O=S(=O)(/N=C(/Nc1ccccn1)c1ccccc1)c1ccc(Cl)cc1` it is -25.2%; for `CC(=O)Nc1ccc(OC(=O)COc2ccc(Br)cc2)cc1` it is 36.4%.
For the compound `Cc1cc(C)nc(N(C#N)CC(=O)Nc2ccccc2)n1`, the activity change (PNC), negative = inhibition is -18.1%.
The figure for `C=CCNCCCCOc1ccccc1` is -6.05%; for `COc1ccccc1-c1nnc(NC(=O)c2ccc3ncsc3c2)o1` it is -121% (active).
The figure for `COC(=O)C1=C(Nc2ccc(OC)cc2)C=C(C)C(C(=O)OC)C1c1ccc(C)cc1` (stereo unspecified) is -17.7%; for `Cc1cc(O)ccc1NC1=CC(=O)CC(C)(C)C1` it is -15.4%.
Regarding `O=C(c1cc(-c2ccc(O)cc2)on1)N1CCCc2ccccc21`, the activity change (PNC), negative = inhibition was -28.7%.
For the compound `CCOc1ccc2[nH]c(=O)c(CN(Cc3nnnn3CCc3ccccc3)CC3CCCO3)cc2c1` (stereo unspecified), the activity change (PNC), negative = inhibition is -100% (active).
